Bioassay records deposited in PubChem BioAssay by National Center for Advancing Translational Sciences (NCATS).
An excerpt weighted towards active compounds, which were near 7.9% of everything screened.
FMDV antiviral = foot and mouth disease virus antiviral activity; FMDV antiviral cell-based qHTS; Potency, µM (top dose mostly 57.9 µM), for the others: at the highest dose activity change, negative = inhibition, actives largely listed as inhibitors; actives 1.2% (n = 410,000); calls by dose curve; tested in HEK293T cells; also: read-out not given here; potency is read from the fitted curve at half-maximal effect; nearly all actives have a fitted effect of over 45% in size
HCMV inh = inhibitors of human cytomegalovirus | HFF cells, HCMV-luciferase reporter, 72 h; active compounds read low | activity change, negative = inhibition, % at 57.5 µM | actives 4.5% (n = 410,000) | AID 1259415; in the data active = activity change below about -60%; inconclusive = no clear call, values can overlap the other calls; inactive = above about -39%
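Two-dose cell screen: HFF monolayers treated with compounds and infected with luciferase-expressing HCMV at 1 PFU/cell, 72 h at 37C, then lysed for luciferase measurement.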
Marburg entry inh = inhibitors of Marburg virus binding or cell entry | Marburg virus pseudotyped entry inhibition, cell reporter | Potency, µM (titrated, usually from 37.8 µM), without a hit: at the highest dose activity change, negative = inhibition, most hits filed as inhibitors | actives 1.8% (n = 300,000) | AID 540276; calls by dose curve; tested in HEK293 cells; also: potency is read from the fitted curve at half-maximal effect
LASV entry inh = Lassa virus entry inhibition; Lassa virus pseudotype entry inhibition, cell reporter; actives 1.2% (n = 300,000); Potency, µM (series often up to 37.9 µM), without a hit: at the top dose activity change, negative = inhibition, most hits filed as inhibitors; AID 540256; calls by dose curve; tested in HEK293 cells; also: potency is read from the fitted curve at half-maximal effect; nearly all actives have a fitted effect of over 50% in size
HCV inh = HCV inhibition; Huh7.5.1 HCVcc-Cre infection, luciferase reporter, 44 h; Potency, µM (doses to about 41.8 µM), inactives show at the top dose activity change, negative = inhibition, actives largely listed as inhibitors; actives 3.4% (n = 340,000); active = well fitted inhibition curve with a large enough effect; inconclusive = small, poorly fitted or top-dose-only effect, or another doubt; inactive = no such curve, though single readings can be large or run the other way; also: potency is read from the fitted curve at half-maximal effect
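Cells seeded at 1,000/well and cultured 4 h, then compounds added followed by HCVcc-Cre virus (~0.5 moi). After 44 h further culture, luciferase substrate was added, plates held 15 min at room temperature, and luminescence read for 15 sec.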
The depositor's hits bear a star; ? = inconclusive; · = not tested or not shown; [ ] = another dose, or the depositor's remark. % is scaled to controls: 0 for no effect and ±100 for the full control effect.

SMILES | FMDV antiviral | HCMV inh | Marburg entry inh | LASV entry inh | HCV inh
CNc1nc2cnc(Nc3cccc(F)c3)cc2n1-c1cccc(C(F)(F)F)c1 | · | -30 | · | · | ·
COc1ccc(Cl)cc1NC(=O)CN(C)C(=O)CN1C(=O)NC2(CCCC2)C1=O | -13% | -11 | ? | ? | 22%
COC(=O)c1ccc(OC)c(Cn2c(=O)n(C)c(=O)c3ccccc32)c1 | -29% | 34 | 3% | 24% | -18%
Cc1ccc(NC(=O)c2cccc(S(=O)(=O)N3CCN(c4ccc(F)cc4)CC3)c2)nc1 | ? | -77* | ? | ? | ?
COc1ccc2nc(C)cc(SCC(=O)N/N=C/c3ccccc3)c2c1 | ? | -60* | -10% | ? | -2%
COc1ccc2c(c1)O[C@@H]1c3ccc(OC)cc3OCC21 (stereo not given in full) | -4% | · | · | · | ·
CCOc1ccc(Br)cc1S(=O)(=O)N1CCC(C(N)=O)CC1 | 45% | -64* | -4% | 12% | 26%
Cc1cc(NC(=O)CSc2nnc(-c3ccccc3C)n2C)no1 | -4% | 19 | 16% | 8% | 0%
COc1cc(OC)c2c(-c3cccc(-c4cccc(C)c4)c3)cc(=O)oc2c1 | ? | -35 | · | · | 4.5µM*
COc1ccc(C)cc1N1CC(C(=O)OCc2nc(N)nc(Nc3ccccc3C)n2)CC1=O (stereo not given) | -12% | 2 | -2%[46.1 µM] | -24% | 0%
CC(CCc1ccco1)NC(=O)c1cc2c(-c3ccccc3F)nn(C)c2s1 (stereo not given) | ? | 23 | · | · | 18µM*
O=C1/C(=C\c2ccccc2)C[C@@]2(O)[C@H]3Cc4ccc(O)c5c4[C@@]2(CCN3CC2CC2)[C@H]1O5 | 10µM* | · | · | · | ·
Cc1ccc(-c2cc(C(=O)Nc3ccncc3)c3ccccc3n2)cc1 | -8% | 7 | ? | ? | 6%
Oc1c(CN2CCCCC2)cc(Br)c2cccnc12 | ? | -102* | 0% | · | ?
CC(C)(C)[C@@H]1CCC(=O)N(CC[C@H](Sc2ccc(Br)cc2)c2ccccc2)CC1 | ? | -16 | · | · | -21%
O=C(/C=C/c1cccc([N+](=O)[O-])c1)NC(=S)Nc1cccc(NC(=O)c2ccccc2Cl)c1 | ? | -74* | ? | ? | -23%
Cc1ccc(CN=C(N)Nc2nc(C)cc(C)n2)cc1 | -24% | -80* | 11µM* | -23% | 16µM*
COc1ccc(CN2CCC3(CCC(CNC(=O)c4ccco4)O3)CC2)c(OC)c1C (stereo not given) | -15% | · | · | · | ·
CCOc1ccccc1CNC(=O)Cc1ccc(NC(=O)N2CCCCc3ccccc32)cc1 | -17% | 28 | · | 4.5µM* | ·
CCOc1ccc(NCc2cccn2-c2nnc(N3CCC(C(=O)NCCc4ccc(OCC)c(OCC)c4)CC3)s2)cc1 | ? | -80* | ? | · | ·
COc1cc(-c2cccc(Cl)c2)cc2c1OCCN(C(=O)CCn1ccc(C)n1)C2 | -15% | · | · | · | ·
CCCCOC(=O)c1[nH]c2c(c1C)C(=O)CC(c1cc(OC)c(OC)c(OC)c1)C2 (stereo not given) | 16µM* | -63* | 7% | · | 2.5µM*
CCOC(=O)c1cc(-c2ccccc2)n(-c2cccc(C(=O)Nc3cccc(SC)c3)c2)c1C | 10% | ? | · | -3%[46.1 µM] | ·
O=C(NC1CCC(n2cc(C(=O)NC3CC3)nn2)CC1)C(=O)c1ccccc1 (stereo not given) | -11% | · | · | · | ·
COc1cc(/C=N/NC(=O)c2ccc3c(c2)OCCO3)cc(Br)c1O | 26% | 22 | · | · | -5%
SMILES | FMDV antiviral | HCMV inh | Marburg entry inh | LASV entry inh | HCV inh
CCOc1ccc(NC(=O)c2ccc(CN3CCc4ccccc4C3)cc2)cc1 | ? | ? | ? | -11%[46.1 µM] | 2µM*
COC(=O)c1ccccc1NC(=O)C1CCN(C(=O)Cc2ccccc2)CC1 | -19% | -12 | -11% | -18% | ?
O=C(c1ccc(S(=O)(=O)N2CCCC2)cc1)N(c1ccc(F)cc1)C1C=CS(=O)(=O)C1 (stereo not given) | -11% | -69* | -1% | ? | 10%
Cn1ccnc1Sc1cc(NCCCO)c([N+](=O)[O-])c2nonc12 | 25µM* | 143 | ? | ? | 10µM*
COc1ccc(C)cc1NC(=O)CSc1nc2ccccc2nc1N1CCCC1 | -8% | 27 | · | · | 2%
Cc1ccc(C2C(/C=C3/SC(=S)NC3=O)=C(c3cccs3)Oc3ccccc32)cc1 (stereo not given) | · | -61* | ? | ? | ?
CC(=O)c1cccc(NC(=O)c2cccc3c(-c4cccc(C(N)=O)c4)coc23)c1 | 35µM* | ? | · | · | ·
Cc1cc(NS(=O)(=O)c2ccc(NC(=O)c3ccc([N+](=O)[O-])s3)cc2)nc(C)n1 | 70% | -97* | -20% | 2% | ?
CC(C)OC12Oc3ccccc3C=C1N1CCC2CC1 (stereo not given) | -10% | -5 | 0% | 6% | -7%
Cc1ncsc1CCOC(=O)c1ccc(N2CCOCC2)c([N+](=O)[O-])c1 | -1% | -61* | · | · | -4%
CCOc1ccccc1NC(=O)Nc1cc(C(=O)NCc2ccc(C)cc2)ccc1N1CCCC1 | -4% | -85* | · | -6%[46.1 µM] | ·
COc1ccc(N2CCN(c3ccc(N4C(=O)COCC4=O)cc3[N+](=O)[O-])CC2)cc1 | ? | -25 | ? | 16% | -28%
CC1(C)OCC(N)(CO)CO1 | -17% | 5 | · | · | ·
CC(Oc1ccccc1)C(=O)Nc1ccc(C(=O)OCc2cc(=O)n3nc(C4CC4)sc3n2)cc1 (stereo not given) | 28µM* | ? | · | ? | ·
O=C1[C@H](Cc2ccccc2)NCC=CC[C@H](c2ccc(Cl)cc2)N1Cc1ccccc1 | -2% | 4 | · | · | -6%
Cc1cc(O)c(C(=O)/C=C/c2ccccc2O)c(=O)o1 | ? | -9 | · | · | 5%
COc1cc(O)c2c(=O)c(O)c(-c3ccc(O)c(O)c3)oc2c1 | 7% | · | · | · | ·
CCOC(=O)C[C@H]1c2ccccc2S(=O)(=O)N1Cc1cccc(C(F)(F)F)c1 | -16% | 5 | · | · | -24%
O=c1c(O)c(-c2ccc(O)c(O)c2)oc2c(OC3OC(CO)C(O)C(O)C3O)c(O)cc(O)c12 (stereo not given) | 0% | · | · | · | ·
O=c1c2ccccc2nc(-c2ccccc2Cl)n1O | -12% | -31 | 10%[46.1 µM] | 19% | 3%
O=C(CC(=O)c1ccccc1O)c1cccc(F)c1 | 11% | · | ? | ? | -11%
CN(Cc1ccccc1)CC(O)COc1ccc(CNCc2cccnc2)cc1 (stereo not given) | ? | -35 | · | · | ?
CCC(=O)c1ccc(O)c(CC=C(C)C)c1 | ? | -64* | -1%[46.1 µM] | 8% | -17%
COc1cc2cc(CN(C(=O)NC3CCCCC3)C3CCCC3)c(=O)[nH]c2cc1OC | 11% | -27 | 6% | -2% | 16%
